The source of these data is PubChem BioAssay (EPA / NIEHS).

Activity calls are given as the source filed them. How the source made its calls: active means hit-call score of the fitted dose curve at least 0.9, where 1 is the maximum; inactive means score below 0.9.

Conditions in all cases: mRNA level, 48 h; actives raise or lower the signal
Read-out in experiment [1]: CFLAR gene, CFLAR (gene 8837)
Description: LTEA_HepaRG_CFLAR: Life Technologies and Expression Analysis (LTEA) Assay for CFLAR gene using HepaRG (AID 2283455). The essentials: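 Differentiated HepaRG cells in serum-free induction medium were exposed 48 h in duplicate to eight half-log concentrations up to 100 uM in 0.5% DMSO; mRNA measured by TaqMan qRT-PCR, normalized to ACTB, GAPDH, POLR2A; bidirectional fitting versus DMSO.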

Read-out in experiment [2]: Forkhead box O1 (FOXO1), FOXO1 (gene 2308)
The experiment in a line: LTEA_HepaRG_FOXO1: Life Technologies and Expression Analysis (LTEA) Assay for Forkhead box O1 (FOXO1) using HepaRG (AID 2283456). Put shortly:
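Differentiated HepaRG cells, in serum-free induction medium with 0.5% DMSO, exposed 48 h in duplicate to 8-point half-log series from 100 uM. FOXO1 mRNA measured by TaqMan qRT-PCR, normalized to ACTB, GAPDH, POLR2A; bidirectional fit versus DMSO.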

Read-out in experiment [3]: growth arrest and DNA damage 45 (GADD45A), GADD45A (gene 1647)
The experiment in a line: LTEA_HepaRG_GADD45A: Life Technologies and Expression Analysis (LTEA) Assay for growth arrest and DNA damage 45 (GADD45A) using HepaRG (AID 2283458). Put shortly: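 Differentiated HepaRG cells exposed 48 h in serum-free induction medium to 8 concentrations, top 100 uM in half-log steps, 0.5% DMSO. GADD45A mRNA quantified by qRT-PCR, normalized to ACTB, GAPDH and POLR2A; bidirectional fit versus DMSO.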

Read-out in experiment [4]: Forkhead box O3 (FOXO3), FOXO3 (gene 2309)
The experiment in a line: LTEA_HepaRG_FOXO3: Life Technologies and Expression Analysis (LTEA) Assay for Forkhead box O3 (FOXO3) using HepaRG (AID 2283459). The essentials:
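Differentiated human HepaRG cells, 48 h post-plating, exposed in duplicate for 48 h in serum-free induction medium; 8-point half-log series from 100 uM in 0.5% DMSO. FOXO3 mRNA by TaqMan qRT-PCR, normalized to ACTB/GAPDH/POLR2A; bidirectional fit versus DMSO.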

Read-out in experiment [5]: ABC Transporter (ABCB1), ABCB1 (gene 5243)
Description: LTEA_HepaRG_ABCB1: Life Technologies and Expression Analysis (LTEA) Assay for ABC Transporter (ABCB1) using HepaRG (AID 2283460). The essentials: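 HepaRG cells exposed in duplicate for 48 h in serum-free induction medium to eight half-log concentrations up to 100 uM in 0.5% DMSO. ABCB1 mRNA quantified by qRT-PCR, normalised to ACTB, GAPDH and POLR2A; fitted bidirectionally versus DMSO.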

Read-out in experiment [6]: growth arrest and DNA damage 45 (GADD45B), GADD45B (gene 4616)
Description: LTEA_HepaRG_GADD45B: Life Technologies and Expression Analysis (LTEA) Assay for growth arrest and DNA damage 45 (GADD45B) using HepaRG (AID 2283461). Put shortly:
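Transcript level quantified by Fluidigm TaqMan qRT-PCR with three housekeeping genes for normalization, analyzed for up- or down-regulation against 0.5% DMSO. HepaRG cultures dosed 48 h at eight half-log concentrations up to 100 uM, duplicates.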

Read-out in experiment [7]: ABC Transporter (ABCC3), ABCC3 (gene 8714)
Description: LTEA_HepaRG_ABCC3: Life Technologies and Expression Analysis (LTEA) Assay for ABC Transporter (ABCC3) using HepaRG (AID 2283462). The essentials: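 Transcript level by TaqMan qRT-PCR, normalised to three housekeeping genes, fitted in both directions relative to vehicle. Chemicals tested in duplicate at eight half-log concentrations up to 100 uM for 48 h on HepaRG cells (0.5% DMSO).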

Read-out in experiment [8]: ABC Transporter (ABCB11), ABCB11 (gene 8647)
The experiment in a line: LTEA_HepaRG_ABCB11: Life Technologies and Expression Analysis (LTEA) Assay for ABC Transporter (ABCB11) using HepaRG (AID 2283463). The essentials: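 Differentiated human HepaRG cells in serum-free induction medium, dosed in duplicate for 48 h. Eight-point half-log series from 100 uM in 0.5% DMSO; ABCB11 mRNA by qRT-PCR, normalized to ACTB, GAPDH, POLR2A, fitted bidirectionally versus DMSO.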

Read-out in experiment [9]: ABC Transporter (ABCC2), ABCC2 (gene 1244)
The experiment in a line: LTEA_HepaRG_ABCC2: Life Technologies and Expression Analysis (LTEA) Assay for ABC Transporter (ABCC2) using HepaRG (AID 2283464). The essentials:
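Endpoint is ABCC2 transcript level from qRT-PCR, normalized to three housekeeping genes and fitted bidirectionally relative to DMSO. Human HepaRG cells received test chemical for 48 h at up to 100 uM (8 points, half-log steps, 0.5% DMSO), duplicate wells.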

Read-out in experiment [10]: Broad substrate specificity ATP-binding cassette transporter ABCG2 (Homo sapiens) (UniProt Q9UNQ0)
The experiment in a line: LTEA_HepaRG_ABCG2: Life Technologies and Expression Analysis (LTEA) Assay for ABC Transporter (ABCG2) using HepaRG (AID 2283465). Put shortly:
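Differentiated HepaRG cells were exposed for 48 h in serum-free induction medium to 8 half-log concentrations, top 100 uM, in 0.5% DMSO. ABCG2 mRNA was measured by qRT-PCR, normalized to ACTB, GAPDH and POLR2A, with bidirectional fitting versus DMSO.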

Read-out in experiment [11]: ATP-citrate lyase (ACLY), ACLY (gene 47)
Description: LTEA_HepaRG_ACLY: Life Technologies and Expression Analysis (LTEA) Assay for ATP-citrate lyase (ACLY) using HepaRG (AID 2283466). The essentials:
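Differentiated HepaRG cells exposed 48 h in serum-free induction medium to eight half-log concentrations up to 100 uM in 0.5% DMSO, duplicates. Transcript measured by Fluidigm TaqMan qRT-PCR, normalized to ACTB, GAPDH, POLR2A; bidirectional fit versus DMSO.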

Read-out in experiment [12]: Peroxisomal acyl-coenzyme A oxidase 1 (ACOX1) gene, ACOX1 (gene 51)
Description: LTEA_HepaRG_ACOX1: Life Technologies and Expression Analysis (LTEA) Assay for Peroxisomal acyl-coenzyme A oxidase 1 (ACOX1) gene using HepaRG (AID 2283467). The essentials:
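HepaRG cells, plated 48 h then switched to serum-free induction medium, were exposed in duplicate for 48 h to 8-point half-log concentrations up to 100 uM in 0.5% DMSO. ACOX1 mRNA was measured by qRT-PCR, normalized to ACTB/GAPDH/POLR2A, and fitted bidirectionally versus DMSO.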

Read-out in experiment [13]: Alkaline Phosphatase, Placental (ALPP) gene, ALPP (gene 250)
Description: LTEA_HepaRG_ALPP: Life Technologies and Expression Analysis (LTEA) Assay for Alkaline Phosphatase, Placental (ALPP) gene using HepaRG (AID 2283468). Put shortly: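 ALPP transcript level, measured by qRT-PCR and normalized to three housekeeping genes (ACTB, GAPDH, POLR2A), after 48 h dosing of differentiated HepaRG in serum-free induction medium. Top concentration 100 uM with half-log dilutions (8 points, 0.5% DMSO, duplicates); bidirectional fitting relative to DMSO.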

Read-out in experiment [14]: Bcl-2 (BAD) gene, BAD (gene 572)
Description: LTEA_HepaRG_BAD: Life Technologies and Expression Analysis (LTEA) Assay for Bcl-2 (BAD) gene using HepaRG (AID 2283469). The essentials:
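Differentiated HepaRG cells were exposed in duplicate in 0.5% DMSO for 48 h to eight-point half-log concentrations up to 100 uM. BAD mRNA was measured by Fluidigm TaqMan qRT-PCR, normalized to ACTB, GAPDH and POLR2A, and fitted bidirectionally against DMSO.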

Read-out in experiment [15]: Bcl-2 (BAX) gene, BAX (gene 581)
The experiment in a line: LTEA_HepaRG_BAX: Life Technologies and Expression Analysis (LTEA) Assay for Bcl-2 (BAX) gene using HepaRG (AID 2283470). The essentials: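 Differentiated HepaRG cells exposed 48 h in serum-free induction medium, eight half-log concentrations from 100 uM, in duplicate, 0.5% DMSO vehicle. BAX mRNA by TaqMan qRT-PCR, normalised to ACTB, GAPDH and POLR2A.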

Read-out in experiment [16]: adenosine kinase (ADK) gene, ADK (gene 132)
Description: LTEA_HepaRG_ADK: Life Technologies and Expression Analysis (LTEA) Assay for adenosine kinase (ADK) gene using HepaRG (AID 2283471). Put shortly:
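ADK expression quantified by qRT-PCR, normalised to three housekeeping genes, after 48 h exposure of HepaRG cells to eight concentrations (top 100 uM, half-log steps, duplicate, 0.5% DMSO). Up- or down-regulation fitted relative to vehicle.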

Read-out in experiment [17]: Alpha-fetoprotein (AFP) gene, AFP (gene 174)
Description: LTEA_HepaRG_AFP: Life Technologies and Expression Analysis (LTEA) Assay for Alpha-fetoprotein (AFP) gene using HepaRG (AID 2283472). The essentials: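 Differentiated human HepaRG cells exposed 48 h in serum-free induction medium, 8-point half-log series from 100 uM in 0.5% DMSO, duplicate. AFP mRNA by qRT-PCR, normalized to ACTB, GAPDH, POLR2A; bidirectional fit vs DMSO.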

Read-out in the next experiment: BCL2L11 (gene 10018)
Description: LTEA_HepaRG_BCL2L11: Life Technologies and Expression Analysis (LTEA) Assay for Bcl-2 (BCL2L11) gene using HepaRG (AID 2283473). The essentials: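 BCL2L11 transcript levels are measured by Fluidigm qRT-PCR, normalized to three housekeeping genes. HepaRG cultures were plated 48 h, then treated 48 h with test chemical (top 100 uM, half-log, 0.5% DMSO vehicle); curves were fitted bidirectionally against DMSO.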

Read-out in experiment [18]: Apolipoprotein A-V (APOA5) gene, APOA5 (gene 116519)
Description: LTEA_HepaRG_APOA5: Life Technologies and Expression Analysis (LTEA) Assay for Apolipoprotein A-V (APOA5) gene using HepaRG (AID 2283474). The essentials:
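APOA5 transcript levels were quantified by qRT-PCR, normalized to three housekeeping genes, after 48 h chemical treatment of HepaRG cells (8 points, 100 uM maximum, half-log steps, 0.5% DMSO). Curves fitted in both directions against vehicle.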

Sequence of Broad substrate specificity ATP-binding cassette transporter ABCG2 (Homo sapiens) (Q9UNQ0 whole entry, looked up): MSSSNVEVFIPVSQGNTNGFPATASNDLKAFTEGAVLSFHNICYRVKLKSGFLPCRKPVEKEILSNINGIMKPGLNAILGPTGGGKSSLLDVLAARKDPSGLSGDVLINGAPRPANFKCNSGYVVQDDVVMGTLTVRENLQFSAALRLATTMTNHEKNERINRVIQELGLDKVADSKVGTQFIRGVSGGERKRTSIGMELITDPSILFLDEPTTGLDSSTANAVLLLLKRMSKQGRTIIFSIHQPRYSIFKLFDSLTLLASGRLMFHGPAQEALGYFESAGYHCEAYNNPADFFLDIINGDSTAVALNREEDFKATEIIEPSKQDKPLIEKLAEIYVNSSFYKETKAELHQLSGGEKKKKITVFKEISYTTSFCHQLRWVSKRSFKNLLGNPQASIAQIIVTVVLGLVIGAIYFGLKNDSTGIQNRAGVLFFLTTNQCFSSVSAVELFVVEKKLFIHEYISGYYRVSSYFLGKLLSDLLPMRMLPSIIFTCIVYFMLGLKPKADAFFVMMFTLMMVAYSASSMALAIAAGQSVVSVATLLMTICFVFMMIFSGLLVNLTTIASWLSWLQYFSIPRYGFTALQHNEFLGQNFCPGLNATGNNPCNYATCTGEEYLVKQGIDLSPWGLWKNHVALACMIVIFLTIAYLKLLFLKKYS

Take `Clc1ccccc1C(c1ccccc1)(c1ccccc1)n1ccnc1`: the result in experiment [1], in [2], in experiment [3], in [4], in [6] and in experiment [9] was inactive. Besides, the AC50 (in general, the midpoint of the concentration-response curve, whichever way the signal moves) in [5] was 15.8 µM (active); in experiment [7] it was 78.3 µM (active); in [8], 28.6 µM (active); in [10] it was 37.5 µM (active); in [11], 8.91 µM (active); in experiment [12], 60 µM (active). For the same compound, the AC50 in [13] was 9.09 µM (active); in experiment [14] it was 91.3 µM (active); in experiment [15], 12.3 µM (active); in experiment [16] it was 93 µM (active); in experiment [17] it was 20.1 µM (active); in the experiment with BCL2L11 (gene 10018), 50 µM (active). Besides, the concentration at half-maximal activity (AC50) in [18] was 20.8 µM (active).

For the compound `Cc1cccc2ccccc12`, the outcome in [1], in experiment [2], in [3], in experiment [4], in experiment [5] and in [6] was inactive. In addition, the result in [7], in experiment [8], in experiment [9], in experiment [10], in experiment [11] and in experiment [12] was inactive. Further, the outcome (in [13]; in experiment [14]; in experiment [15]; in [17]; with BCL2L11 (gene 10018); in [18]) was inactive.

With `c1ccc(C[n+]2cccc3ccccc32)cc1`, the result in experiment [1], in experiment [5], in experiment [6], in [9], in experiment [11] and in experiment [14] was inactive. Besides, in [16], the outcome was inactive. The concentration at half-maximal activity (AC50) was 76.1 µM (active) in experiment [2]; 63.7 µM (active) in experiment [3]; 50 µM (active) in experiment [4]; 23.2 µM (active) in experiment [7]; 31.3 µM (active) in experiment [8]; 3.93 µM (active) in experiment [10]. In addition, the AC50 in [12] was 22.8 µM (active); in experiment [13], 13 µM (active); in experiment [15] it was 69.4 µM (active); in experiment [17] it was 35 µM (active); in the experiment with BCL2L11 (gene 10018) it was 32.4 µM (active); in [18] it was 31.4 µM (active).
